These results are taken from PubChem BioAssay (Tox21).

The nature of assay [1]: qHTS assay to identify small molecule antagonists of the estrogen related receptor (ERR) signaling pathway from Tox21 library - cell viability counter screen (AID 1224834). Further: nearly all actives have a fitted effect of over 30% in size. The method, boiled down:
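ERR reporter cells were plated 6 h before compound addition, then exposed to test compounds in DMSO for 17.5 h at 37 C. Viability was read as CellTiter-Fluor fluorescence after a 30-minute incubation at 37 C.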
(In general: qHTS replaces the single test concentration by a dilution series.)

The target in assay [2] is Luciferin 4-monooxygenase (Photinus pyralis) (UniProt P08659). Put plainly: qHTS assay to identify small molecule inhibitors of firefly luciferase (AID 1224835). Further: series mostly up to about 120 µM; nearly all actives have a fitted effect of over 25% in size. The gist of the method: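 Quantitative HTS format; KM concentrations of both substrates. Purified P. pyralis FLuc activity quantified from luminescence images.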
Luciferin 4-monooxygenase (Photinus pyralis), sequence (P08659 whole entry, looked up): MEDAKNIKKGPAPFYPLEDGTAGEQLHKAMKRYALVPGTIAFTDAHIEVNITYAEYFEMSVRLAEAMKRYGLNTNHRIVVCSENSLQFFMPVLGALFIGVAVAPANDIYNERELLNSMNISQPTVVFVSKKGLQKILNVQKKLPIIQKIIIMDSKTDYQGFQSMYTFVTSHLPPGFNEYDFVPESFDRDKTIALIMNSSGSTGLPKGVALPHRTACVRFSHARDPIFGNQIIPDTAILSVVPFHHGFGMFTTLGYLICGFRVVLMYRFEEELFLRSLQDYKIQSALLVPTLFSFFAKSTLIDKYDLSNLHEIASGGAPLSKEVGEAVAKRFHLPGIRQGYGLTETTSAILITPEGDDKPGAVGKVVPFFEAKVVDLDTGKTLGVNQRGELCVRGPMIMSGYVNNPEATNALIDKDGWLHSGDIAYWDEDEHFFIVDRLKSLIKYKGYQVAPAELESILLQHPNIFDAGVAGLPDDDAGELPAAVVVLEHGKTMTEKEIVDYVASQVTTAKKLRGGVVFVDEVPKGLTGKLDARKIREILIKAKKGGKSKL
Assay [3] is described as follows: qHTS assay to identify small molecule agonists of the constitutive androstane receptor (CAR) signaling pathway - cell viability counter screen (AID 1224836). Further: series mostly up to about 92 µM; nearly all actives have a fitted effect of over 45% in size. The gist of the method: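 Counter screen multiplexed with the CAR reporter readout: HepG2 cells co-transfected with hCAR and the CYP2B6-2.2kb construct receive a 15-concentration compound series and 0.75 uM PK11195 (final), then CellTiter-Fluor fluorescence is read after 23 h.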

Assay [4] is described as follows: qHTS assay to identify small molecule antagonists of the constitutive androstane receptor (CAR) signaling pathway - cell viability counter screen (AID 1224837). Further: series mostly up to about 92 µM; nearly all actives have a fitted effect of over 45% in size. The method, boiled down:
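HepG2 cells stably expressing hCAR and a CYP2B6-2.2kb reporter were plated and pre-incubated 4 hr at 37 C/5% CO2, then given compounds at 15 concentrations plus 50 nM CITCO (final). After 23 hr, viability was read by CellTiter-Fluor fluorescence.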

Assay [5] has as its target Nuclear receptor subfamily 1 group I member 3 (Homo sapiens) (UniProt Q14994). Put plainly: qHTS assay to identify small molecule antagonists of the constitutive androstane receptor (CAR) signaling pathway (AID 1224838). Further: nearly all actives have a fitted effect of over 40% in size. The gist of the method: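 HepG2 cells stably co-transfected with hCAR and a CYP2B6-2.2kb luciferase reporter were seeded 4 h before compound addition at 15 concentrations. Cells were stimulated with 50 nM CITCO (final) for 24 h at 37 C; luciferase luminescence was then read.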

The target is the same in assay [6]. Put plainly: qHTS assay to identify small molecule agonists of the constitutive androstane receptor (CAR) signaling pathway (AID 1224839). Further: series mostly up to about 92 µM; nearly all actives have a fitted effect of over 15% in size. The gist of the method:
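A 15-concentration quantitative screen uses HepG2 cells co-transfected stably with human CAR and CYP2B6-2.2kb reporter. Treatment lasts 24 h with 0.75 uM PK11195 final present; ONE-Glo luminescence is the signal.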

Assay [7] can be described thus: qHTS assay to identify small molecule antagonists of the estrogen related receptor signaling pathway with the pleiotropic PPARgamma coactivator (PGC) from Tox21 10K library - cell viability counter screen (AID 1224840; active means well fitted cell-killing curve with a large enough effect in the repeat runs, not every such curve was filed as active; further: nearly all actives have a fitted effect of over 40% in size). The method, boiled down: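 PGC/ERR cells were seeded at 2,000 cells/well and left 6 hours at 37 C/5% CO2 before pin-tool addition of compounds in DMSO. After 17.5 hours at 37 C, CellTiter-Fluor was added and fluorescence read 30 minutes later.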

Assay [8] can be described thus: qHTS assay to identify small molecule agonists of the hypoxia (HIF-1) signaling pathway - cell viability counter screen (AID 1224844; calls by dose curve; further: nearly all actives have a fitted effect of over 50% in size). The gist of the method: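 HRE-bla ME-180 cells in medium with 0.5% dialyzed FBS were preincubated 5 hrs at 37C, exposed to compounds for 17 hrs, then viability was read as CellTiter-Glo luminescence after 30 min at room temperature, in the reporter wells.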

Assay [9] is described as follows: qHTS assay to identify small molecule agonists of H2AX (AID 1224845; active means well fitted activation curve with a large enough effect in the signal ratio in the repeat runs, not every such curve was filed as active; the % refers to the signal ratio). The gist of the method: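 Wild-type CHO-K1 cells plated overnight, then exposed 3 hr at 37C to compounds at 15 concentrations (0.76% DMSO). Lysed, then HTRF anti-pH2AX(S139)-cryptate/anti-H2AX-d2 detection after 24 hr at room temperature; emissions 665 and 620 nm.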
Assay [10] in a line: qHTS assay to identify small molecule agonists of the hypoxia (HIF-1) signaling pathway (AID 1224846; active means well fitted activation curve with a large enough effect in the signal ratio in the repeat runs, not every such curve was filed as active; the % refers to the signal ratio). The method, boiled down:
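HRE-bla ME-180 cells (beta-lactamase reporter under hypoxia response element) were plated at 2,000 cells/well in medium with 0.5% dialyzed FBS, rested 5 hrs, then given compounds in DMSO for 17 hrs at 37C, 5% CO2. Reporter induction was read with CCF4-AM FRET substrate.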

A short description of assay [11]: qHTS assay to identify small molecule agonists of H2AX - cell viability counter screen (AID 1224847; calls by dose curve; further: top concentration of the series differs between compounds; nearly all actives have a fitted effect of over 30% in size). The gist of the method: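 We seed wild-type CHO-K1 cells overnight, treat them for 3 hr at 37C with compounds in 15-concentration series, and quantify remaining viability by CellTiter-Glo luminescence.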
Assay [12] in a line: qHTS RealTime-Glo MT Cell Viability Assay in HepG2 cells - 24 hour (AID 1224867). Further: nearly all actives have a fitted effect of over 50% in size. The method, boiled down:
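Real-time, nonlytic viability: 600 HepG2 cells/well mixed with NanoLuc enzyme plus prosubstrate; 5 h settle, compound (DMSO) added by pintool; luminescence monitored over 40 h at 37 C.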

Assay [13] is described as follows: qHTS RealTime-Glo MT Cell Viability Assay in HEK293 cells - 32 hour (AID 1224868). Further: top concentration of the series differs between compounds; nearly all actives have a fitted effect of over 50% in size. The gist of the method: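 Cells + reagent dispensed (600 cells/well, HEK293) → 5 h at 37 C/5% CO2 → 23 nL compound in DMSO pinned → 40 h at 37 C → luminescence read at 0, 8, 16, 24, 32, 40 h.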
Assay [14] in a line: A CellTox Green Cytotoxicity Assay to monitor cytotoxicity in HEK293 cells - 0 hour (AID 1224869). Further: nearly all actives have a fitted effect of over 50% in size. The method, boiled down:
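HEK293 cells premixed with CellTox Green dye were seeded at 600 cells/well and left 5 h at 37 C/5% CO2 before pin transfer of 23 nL compound in DMSO. Fluorescence from dye bound to dead-cell DNA was read during 40 h treatment.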

Assay [15] can be described thus: qHTS RealTime-Glo MT Cell Viability Assay in HepG2 cells - 40 hour (AID 1224870). Further: nearly all actives have a fitted effect of over 50% in size. Further: potency means the concentration at half of the fitted maximal effect. The method, boiled down:
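HepG2 cells mixed with RealTime-Glo MT reagents (NanoLuc plus cell-permeant prosubstrate) were seeded at 600 cells/well, incubated 5 h at 37 C/5% CO2, then pinned with compounds in DMSO; nonlytic luminescence tracked viability during 40 h treatment.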

For assay [16], the target named is Thyrotropin receptor (Homo sapiens) (UniProt P16473). Nature of the assay: qHTS assay to identify small molecule agonists of the thyroid stimulating hormone receptor (TSHR) signaling pathway (AID 1224843; calls by dose curve; further: nearly all actives have a fitted effect of over 45% in size). The gist of the method: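 TSHR-expressing HEK293 cells (800 per well) were exposed to compounds for 30 min at room temperature. cAMP was then detected by HTRF competition with cAMP-d2 and anti-cAMP cryptate, read after 1 h at room temperature. Fifteen concentrations, triplicate.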
Thyrotropin receptor (Homo sapiens), sequence (P16473 whole entry, looked up): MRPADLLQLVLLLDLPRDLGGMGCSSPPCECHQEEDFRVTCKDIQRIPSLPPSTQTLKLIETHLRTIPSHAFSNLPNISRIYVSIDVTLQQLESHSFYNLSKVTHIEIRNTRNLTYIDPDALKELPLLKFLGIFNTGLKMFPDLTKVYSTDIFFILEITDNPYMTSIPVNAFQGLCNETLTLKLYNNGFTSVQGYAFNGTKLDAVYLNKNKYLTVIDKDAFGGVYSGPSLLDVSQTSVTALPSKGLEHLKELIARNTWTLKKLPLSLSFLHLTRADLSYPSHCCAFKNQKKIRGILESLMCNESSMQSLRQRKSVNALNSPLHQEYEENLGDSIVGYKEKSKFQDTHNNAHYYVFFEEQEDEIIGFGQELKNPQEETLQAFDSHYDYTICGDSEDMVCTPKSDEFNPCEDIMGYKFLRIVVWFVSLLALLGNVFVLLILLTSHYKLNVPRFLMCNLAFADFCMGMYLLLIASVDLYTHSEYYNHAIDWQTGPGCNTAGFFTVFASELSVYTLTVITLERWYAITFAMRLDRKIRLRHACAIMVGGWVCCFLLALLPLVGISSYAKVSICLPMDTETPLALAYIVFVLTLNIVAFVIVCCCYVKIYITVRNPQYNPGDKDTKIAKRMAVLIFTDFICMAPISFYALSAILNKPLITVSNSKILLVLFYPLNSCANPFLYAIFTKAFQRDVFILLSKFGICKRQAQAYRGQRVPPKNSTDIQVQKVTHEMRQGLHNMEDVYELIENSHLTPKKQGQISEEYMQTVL

A number with no mark means an inactive call. Inconclusive results are not listed. Active and inactive are the calls of the source. Unless noted, the call rests on the fitted dose curve; in most records, active means well fitted curve in the direction sought with a large enough effect in the repeat runs; inconclusive means weak or mixed curves; inactive means no such curve, though single readings can be large; an effect the other way counts as inactive or inconclusive.

Nuclear receptor subfamily 1 group I member 3 (Homo sapiens), sequence (Q14994 whole entry, looked up): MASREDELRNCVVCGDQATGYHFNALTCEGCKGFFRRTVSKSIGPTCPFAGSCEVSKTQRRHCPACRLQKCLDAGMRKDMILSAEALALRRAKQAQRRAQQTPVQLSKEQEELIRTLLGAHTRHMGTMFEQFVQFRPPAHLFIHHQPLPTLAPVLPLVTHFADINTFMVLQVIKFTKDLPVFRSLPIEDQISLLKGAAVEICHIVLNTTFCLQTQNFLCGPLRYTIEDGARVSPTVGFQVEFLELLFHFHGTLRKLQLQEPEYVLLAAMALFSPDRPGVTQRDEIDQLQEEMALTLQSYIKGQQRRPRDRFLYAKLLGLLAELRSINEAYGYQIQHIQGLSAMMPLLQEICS

`C=COC(=O)C(C)(CC)CCC(C)C` (centres undefined): the Potency result in assay [1], in assay [2], in [5], in assay [6], in assay [8] and in assay [9] was “inactive” throughout. Also, the Potency result in assay [13] and in assay [15] was “inactive” in each case. Also, the molecule was classed as inactive in assay [3], in assay [4], in assay [7], in assay [10], in assay [11] and in assay [12]. Besides, the outcome in assay [14] was inactive.

With `C1CCC2(CCCCO2)OC1`, the Potency entry in [1], in assay [2], in assay [5], in assay [6], in assay [16] and in assay [8] was “inactive” in each case. Moreover, the Potency entry in assay [9], in assay [13] and in assay [15] was “inactive” in each case. Also, the call in assay [3], in assay [4], in assay [7], in [10], in [11] and in assay [12] was inactive. The molecule was called inactive in assay [14].

As to `C[N+](C)(C)CCCCCCCCCC[N+](C)(C)C`, the Potency entry in assay [1], in assay [2], in [5], in assay [6], in assay [16] and in assay [8] was “inactive” in each case. Further, the Potency entry in assay [13] and in assay [15] was “inactive” throughout. Further, the result in [3], in assay [4], in assay [7], in [11], in assay [12] and in assay [14] was inactive.

As to `Cc1onc(-c2c(Cl)cccc2Cl)c1C(=O)Cl`, the Potency entry in assay [1], in assay [2], in [5], in assay [6], in assay [16] and in assay [8] was “inactive” each time. Besides, the Potency entry in assay [13] and in [15] was “inactive” in each case. For the same molecule, the outcome in assay [3], in assay [4], in assay [7], in assay [10], in assay [11] and in [12] was inactive. Further, the molecule was classed as inactive in assay [14].

For the molecule `COc1ccnc(CS(=O)c2nc3cc(OC(F)F)ccc3[nH]2)c1OC` (centres undefined), the Potency result in assay [1], in assay [2], in assay [5], in assay [6], in assay [8] and in [9] was “inactive” each time. The Potency entry in [15] is “inactive”. In addition, the result in [3], in assay [4], in assay [7], in [10], in assay [11] and in assay [12] was inactive. The outcome in assay [14] was inactive.

As to `N[C@@H](CCC(=O)O)C(=O)O`, the Potency result in [1], in assay [2], in [5], in assay [6], in assay [16] and in [8] was “inactive” each time. Besides, the Potency result in assay [13] and in assay [15] was “inactive” in each case. The call in assay [3], in assay [4], in [7], in assay [10], in assay [11] and in assay [12] was inactive. Moreover, the molecule was classed as inactive in assay [14].

In the case of `Cc1ncc(COP(=O)(O)O)c(C=O)c1O`, the Potency entry in assay [1], in [2], in [5], in assay [6], in [16] and in [8] was “inactive” throughout. The Potency entry in assay [9], in [13] and in assay [15] was “inactive” each time. Also, the call in [3], in [4], in assay [7], in assay [10], in assay [11] and in assay [12] was inactive. Also, the molecule was called inactive in assay [14].

`CCCCN(CCC(=O)OCC)C(C)=O`: the Potency entry in assay [1], in assay [2], in [5], in assay [6], in [16] and in assay [13] was “inactive” throughout. Further, the Potency entry in assay [15] was “inactive”. The molecule was classed as inactive in assay [3], in assay [4], in assay [7], in assay [10], in assay [11] and in assay [12]. Moreover, the outcome in [14] was inactive.

For `[K+]`, the Potency result in [1], in [2], in assay [5], in assay [6], in assay [16] and in [8] was “inactive” each time. The Potency result in assay [9] and in assay [13] was “inactive” in each case. Also, the molecule was classed as inactive in assay [3], in assay [4], in assay [7], in assay [10], in assay [11] and in assay [14]. Besides, the Potency in assay [15] was 34.7 µM (active).
